Assay results: paper PMC5700166

Assays:
Assay in all cases: protein-binding microarray (PBM); PBM: ~300 nM protein, 6 mM HEPES pH 7.8, 80 mM KCl, 0.5 mM EDTA, 0.5 mM EGTA, 6% glycerol, 35 ng/ul poly-dIdC, 1% milk, 1 h, room temperature; Ap Aiptasia and Nv Nematostella (sea anemones) / Co Capsaspora / Aq Amphimedon (sponge) / Dm Drosophila / Hu human; RHD is the Rel homology domain; high values mean tight binding
Settings in all cases: dsDNA, one strand shown
GST-Ap-NF-kB RHD = target: T1, GST-Ap-NF-kB RHD (Exaiptasia pallida (Aiptasia), UniProt A0A913YAJ5 2-422)
T1 sequence: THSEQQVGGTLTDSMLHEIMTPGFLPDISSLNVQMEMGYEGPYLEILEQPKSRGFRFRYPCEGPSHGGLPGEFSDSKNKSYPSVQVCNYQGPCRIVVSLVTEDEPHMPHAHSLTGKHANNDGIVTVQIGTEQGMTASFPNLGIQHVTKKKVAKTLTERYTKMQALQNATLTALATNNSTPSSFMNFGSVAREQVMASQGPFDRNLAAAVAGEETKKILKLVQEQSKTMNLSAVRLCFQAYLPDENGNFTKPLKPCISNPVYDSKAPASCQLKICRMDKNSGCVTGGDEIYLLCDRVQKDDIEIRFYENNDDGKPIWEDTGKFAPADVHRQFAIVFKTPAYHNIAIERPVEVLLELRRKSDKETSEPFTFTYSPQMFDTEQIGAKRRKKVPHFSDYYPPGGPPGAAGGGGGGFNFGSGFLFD

[1] = target: T2, GST-Nv-NF-kB (Cys allele) (Nematostella vectensis, UniProt E5G601 2-411)
T2 sequence: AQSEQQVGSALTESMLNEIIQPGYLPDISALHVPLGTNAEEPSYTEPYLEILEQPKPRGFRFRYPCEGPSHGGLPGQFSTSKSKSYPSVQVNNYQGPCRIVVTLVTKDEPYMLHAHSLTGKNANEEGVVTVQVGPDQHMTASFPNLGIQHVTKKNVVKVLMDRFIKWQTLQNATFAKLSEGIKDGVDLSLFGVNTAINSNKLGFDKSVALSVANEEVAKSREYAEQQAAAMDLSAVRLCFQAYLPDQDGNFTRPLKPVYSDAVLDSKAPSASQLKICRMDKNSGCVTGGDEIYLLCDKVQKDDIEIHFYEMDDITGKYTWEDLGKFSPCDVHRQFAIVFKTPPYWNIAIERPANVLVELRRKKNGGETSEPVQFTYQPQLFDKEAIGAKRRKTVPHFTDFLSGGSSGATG

GST-Co-NF-kB = target: T3, GST-Co-NF-kB (Capsaspora owczarzaki, UniProt F1ARL5 200-546)
T3 sequence: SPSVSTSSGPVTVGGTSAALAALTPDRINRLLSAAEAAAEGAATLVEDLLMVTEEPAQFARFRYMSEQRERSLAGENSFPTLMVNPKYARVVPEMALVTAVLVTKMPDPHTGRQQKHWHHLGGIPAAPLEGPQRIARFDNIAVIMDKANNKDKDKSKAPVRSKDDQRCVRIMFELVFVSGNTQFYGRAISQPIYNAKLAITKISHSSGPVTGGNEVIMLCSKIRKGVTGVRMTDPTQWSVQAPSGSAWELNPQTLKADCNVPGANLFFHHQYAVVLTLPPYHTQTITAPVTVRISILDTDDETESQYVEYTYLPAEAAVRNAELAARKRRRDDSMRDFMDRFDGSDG

GST-Dm-Relish = target: T4, GST-Dm-Relish (Drosophila melanogaster, UniProt Q94527 99-473)
T4 sequence: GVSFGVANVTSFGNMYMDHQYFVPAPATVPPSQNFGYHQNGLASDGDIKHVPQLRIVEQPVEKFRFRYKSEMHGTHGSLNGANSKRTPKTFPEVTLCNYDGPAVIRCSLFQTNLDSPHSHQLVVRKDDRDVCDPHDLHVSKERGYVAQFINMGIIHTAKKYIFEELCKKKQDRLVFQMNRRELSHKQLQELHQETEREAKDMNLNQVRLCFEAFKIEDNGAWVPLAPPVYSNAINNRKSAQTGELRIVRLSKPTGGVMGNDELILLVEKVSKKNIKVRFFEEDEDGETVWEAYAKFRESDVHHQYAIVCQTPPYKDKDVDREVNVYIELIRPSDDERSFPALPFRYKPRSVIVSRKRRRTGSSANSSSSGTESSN

GST-Aq-NF-kB = target: T5, GST-Aq-NF-kB (Amphimedon queenslandica, UniProt A9Y5G7 2-389)
T5 sequence: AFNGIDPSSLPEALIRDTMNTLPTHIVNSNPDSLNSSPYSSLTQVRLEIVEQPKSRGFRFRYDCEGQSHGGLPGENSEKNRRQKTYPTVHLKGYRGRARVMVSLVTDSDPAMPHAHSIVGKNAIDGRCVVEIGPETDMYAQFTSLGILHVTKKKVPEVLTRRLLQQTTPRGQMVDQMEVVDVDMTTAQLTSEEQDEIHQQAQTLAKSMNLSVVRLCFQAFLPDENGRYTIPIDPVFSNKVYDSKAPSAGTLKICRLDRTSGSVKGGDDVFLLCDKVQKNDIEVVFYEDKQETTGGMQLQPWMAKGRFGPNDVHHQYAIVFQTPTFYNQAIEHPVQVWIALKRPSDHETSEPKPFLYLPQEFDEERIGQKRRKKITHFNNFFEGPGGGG

| Sequence | binding signal (GST-Ap-NF-kB RHD) | binding signal [1] | binding signal (GST-Co-NF-kB) | binding signal (GST-Dm-Relish) | binding signal (GST-Aq-NF-kB) |
| --- | --- | --- | --- | --- | --- |
| CCGATTAACATCAAATTCCCAGATGATGTTAATCGGGTCTTGATTCGCTTGACGCTGCTG | 2.43 z-score | 3.57 z-score | 3.87 z-score | 3.52 z-score | 2.42 z-score |
| CCGATTAACATCACAAACGGGGCTGATGTTAATCGGGTCTTGATTCGCTTGACGCTGCTG | 1.5 z-score | 2.75 z-score | 1.3 z-score | 1.33 z-score | 3.49 z-score |
| CCGATTAACATCACCTTGGGAAATGATGTTAATCGGGTCTTGATTCGCTTGACGCTGCTG | 1.21 z-score | 1.7 z-score | 2.79 z-score | – | 1.62 z-score |
| CCGATTAACATCATCCCCGTGTCTGATGTTAATCGGGTCTTGATTCGCTTGACGCTGCTG | 2.75 z-score | 3.34 z-score | 4.49 z-score | 2.12 z-score | 3.87 z-score |
| CCGATTAACATCACGGGAAGTCCTGATGTTAATCGGGTCTTGATTCGCTTGACGCTGCTG | 2.98 z-score | 3.06 z-score | 1.33 z-score | 7.73 z-score | 6 z-score |
| CCGATTAACATCACTAAATTCCCTGATGTTAATCGGGTCTTGATTCGCTTGACGCTGCTG | 3.8 z-score | 5.35 z-score | 4.15 z-score | 3.63 z-score | 4.56 z-score |
| CCGATTAACATCAGGGAATGTACTGATGTTAATCGGGTCTTGATTCGCTTGACGCTGCTG | 2.21 z-score | 3.28 z-score | 2.29 z-score | 7.08 z-score | 4.86 z-score |
| CCGATTAACATCAGGGAAAGAACTGATGTTAATCGGGTCTTGATTCGCTTGACGCTGCTG | 1.89 z-score | 3.99 z-score | 2.55 z-score | 6.83 z-score | 4.9 z-score |
| CCGATTAACATCAAGGTAATCCCTGATGTTAATCGGGTCTTGATTCGCTTGACGCTGCTG | 4.1 z-score | 2.08 z-score | 1.06 z-score | 5.22 z-score | 3.95 z-score |
| CCGATTAACATCAAGTAAATCCCTGATGTTAATCGGGTCTTGATTCGCTTGACGCTGCTG | 2.24 z-score | 2.71 z-score | 1.22 z-score | 7.89 z-score | 3.24 z-score |
| CCGATTAACATCAGGGATCACCCTGATGTTAATCGGGTCTTGATTCGCTTGACGCTGCTG | 3.86 z-score | 2.9 z-score | 1.02 z-score | 6.12 z-score | 5.65 z-score |
| CCGATTAACATCAGGGGTTTCCATGATGTTAATCGGGTCTTGATTCGCTTGACGCTGCTG | 5.75 z-score | 5.04 z-score | 1.21 z-score | 8.15 z-score | 5.61 z-score |
| CCGATTAACATCAGGGTGTTTTATGATGTTAATCGGGTCTTGATTCGCTTGACGCTGCTG | 2.75 z-score | 2.67 z-score | 1.55 z-score | 3.11 z-score | 4.69 z-score |
| CCGATTAACATCAAACTCTCCCCTGATGTTAATCGGGTCTTGATTCGCTTGACGCTGCTG | 5.13 z-score | 4.94 z-score | 6.22 z-score | 1.21 z-score | 4.74 z-score |
| CCGATTAACATCAAAACAACCCCTGATGTTAATCGGGTCTTGATTCGCTTGACGCTGCTG | 3.57 z-score | 3.44 z-score | 2.54 z-score | 2.68 z-score | 4.83 z-score |
| CCGATTAACATCAAATCACCCCCTGATGTTAATCGGGTCTTGATTCGCTTGACGCTGCTG | 4.73 z-score | 4.59 z-score | 6.61 z-score | 4.37 z-score | 5.32 z-score |
| CCGATTAACATCAAACTTTCCCATGATGTTAATCGGGTCTTGATTCGCTTGACGCTGCTG | 3.24 z-score | 4.83 z-score | 4.07 z-score | 1.39 z-score | 5.27 z-score |
| CCGATTAACATCAGGGGTTTACCTGATGTTAATCGGGTCTTGATTCGCTTGACGCTGCTG | 5.65 z-score | 5.44 z-score | 1.56 z-score | 9.7 z-score | 6.9 z-score |
| CCGATTAACATCACATATACCCCTGATGTTAATCGGGTCTTGATTCGCTTGACGCTGCTG | 3.26 z-score | 1.78 z-score | 4.3 z-score | 1.34 z-score | 2.28 z-score |
| CCGATTAACATCAAGTACTTCCCTGATGTTAATCGGGTCTTGATTCGCTTGACGCTGCTG | 2.1 z-score | 2.22 z-score | 2.13 z-score | 8.12 z-score | 3.13 z-score |
| CCGATTAACATCACGAGATTCCCTGATGTTAATCGGGTCTTGATTCGCTTGACGCTGCTG | 3.03 z-score | 3.39 z-score | 2.52 z-score | 1.75 z-score | 3.38 z-score |
| CCGATTAACATCAAGGGGAGTCCTGATGTTAATCGGGTCTTGATTCGCTTGACGCTGCTG | 6.71 z-score | 4.83 z-score | 2.5 z-score | 8.01 z-score | 5.29 z-score |
| CCGATTAACATCAGGGAATTAAATGATGTTAATCGGGTCTTGATTCGCTTGACGCTGCTG | 2.06 z-score | 4.46 z-score | 3.84 z-score | 2.47 z-score | 4.32 z-score |
| CCGATTAACATCAGGGGGATGGATGATGTTAATCGGGTCTTGATTCGCTTGACGCTGCTG | 3.8 z-score | 3.13 z-score | 3.52 z-score | 2.24 z-score | 3.5 z-score |
| CCGATTAACATCAGGGGGTACACTGATGTTAATCGGGTCTTGATTCGCTTGACGCTGCTG | 4.19 z-score | 2.66 z-score | 4.33 z-score | 3.21 z-score | 3.31 z-score |
| CCGATTAACATCACCCCTCCCCATGATGTTAATCGGGTCTTGATTCGCTTGACGCTGCTG | 3.7 z-score | 2.55 z-score | 3.58 z-score | 3.67 z-score | 2.92 z-score |
| CCGATTAACATCAGGGGGCATTATGATGTTAATCGGGTCTTGATTCGCTTGACGCTGCTG | 3.92 z-score | 4.06 z-score | 2.64 z-score | 2.7 z-score | 4.27 z-score |
